Our source for the potency estimated from few doses values is paper PMC11062922 (Nature Chemical Biology, 2023).

Read-outs that look alike come from different tables or passages of the source.

Design in all cases: species or system human, MV4-11 + K-562 + COLO205 + SK-N-BE2 + OVCAR-8
One assay concerns ATM. The note with it: read-out: apparent Kd; compound concentrations:100 nM and 1000 nM (sheet 'Samples'); n = 1.
The next assay has as its system AURKA. The note with it: read-out: apparent Kd, n = 1.
The test system of a further assay is BCR. The note with it: read-out: apparent Kd, n = 1.
The next assay concerns CAMKK2. The note with it: read-out: apparent Kd, n = 1.
Another assay deals with CHEK1. The note with it: read-out: apparent Kd, n = 1.
Another assay concerns EPHA4. The settings on record: read-out: apparent Kd, n = 1.
The test system of another assay is EPHA5. The settings on record: read-out: apparent Kd, n = 1.
The next assay relates to EPHB2. The note with it: read-out: apparent Kd, n = 1.
For the next assay, the system named is EPHB4. The settings on record: read-out: apparent Kd, n = 1.
For a further assay, the system named is MARK3. The note with it: read-out: apparent Kd, n = 1.
The next assay concerns PRKACB. The settings on record: read-out: apparent Kd, n = 1.
A further assay concerns PRKAG2. The settings on record: read-out: apparent Kd, n = 1.
A further assay relates to TNK1. The settings on record: read-out: apparent Kd, n = 1.
In the next assay the test system is TNK2. The note with it: read-out: apparent Kd, n = 1.
The subject of another assay is CSNK1D. The note with it: read-out: apparent Kd, n = 1.
The next assay has as its system MAPK10. The settings on record: read-out: apparent Kd; compound concentrations: 100 nM and 1000 nM (sheet 'Samples'), CATDS: 4.1731696442012502E-2; n = 1.
For a further assay, the system named is MAPK9. The note with it: read-out: apparent Kd; compound concentrations: 100 nM and 1000 nM (sheet 'Samples'), CATDS: 3.1045225372311899E-2; n = 1.
For a further assay, the system named is PRKACA. The settings on record: read-out: apparent Kd, compound concentrations: 100 nM and 1000 nM (sheet 'Samples'), n = 1.
Setting [1] is: compound concentrations:100 nM and 1000 nM (sheet 'Samples').

`O=C1NC(=O)C(N2CCc3ccccc32)=C1c1ccccc1Cl` [SB-373598]: the potency estimated from few doses is 0.0391 µM with ATM; 0.295 µM in the assay on AURKA (setting [1]); 0.243 µM in the assay with BCR (setting [1]); 0.588 µM in the assay on CAMKK2 (setting [1]); 0.999 µM with CHEK1 (setting [1]); 0.387 µM in the assay with EPHA4 (setting [1]). For the same molecule, the potency estimated from few doses is 0.276 µM in the assay with EPHA5 (setting [1]); 0.11 µM in the assay with EPHB2 (setting [1]); 0.129 µM with EPHB4 (setting [1]); 1.28 µM with MARK3 (setting [1]); 1.48 µM in the assay on PRKACB (setting [1]); 1.39 µM in the assay on PRKAG2 (setting [1]). Also, the potency estimated from few doses is 0.0313 µM in the assay with TNK1 (setting [1]) and 0.108 µM with TNK2 (setting [1]).
On to `Cl.NCc1ccc(-c2nc(-c3ccc(Cl)c(O)c3)c(-c3ccncc3)[nH]2)cc1` [SB-476429-A], for which the potency estimated from few doses in the assay with CSNK1D (setting [1]) is 1.29 µM.
For the molecule `CN(c1ccc(NC(=O)N2CCN(CCCN3CCOCC3)CC2)cc1)c1ccnc(Nc2ccc(CS(C)(=O)=O)cc2)n1.Cl` [GW830899A], the potency estimated from few doses with AURKA (compound concentrations: 100 nM and 1000 nM (sheet 'Samples'), CATDS: 2.4317426688995499E-2) is 0.955 µM; in the assay with CAMKK2 (compound concentrations: 100 nM and 1000 nM (sheet 'Samples'), CATDS: 1.7762622720353199E-2), 2.19 µM; in the assay with EPHA4 (compound concentrations: 100 nM and 1000 nM (sheet 'Samples'), CATDS: 2.15154621578117E-2), 1.27 µM; with EPHA5 (compound concentrations: 100 nM and 1000 nM (sheet 'Samples'), CATDS: 2.2767251891404602E-2), 1.11 µM; in the assay on MARK3 (compound concentrations: 100 nM and 1000 nM (sheet 'Samples'), CATDS: 1.9647586530532599E-2), 1.61 µM; with PRKACB (compound concentrations: 100 nM and 1000 nM (sheet 'Samples'), CATDS: 1.9426092751651199E-2), 1.66 µM. Further, in the assay on TNK2 (compound concentrations: 100 nM and 1000 nM (sheet 'Samples'), CATDS: 3.2652944878228798E-2), the potency estimated from few doses is 0.544 µM.
For the molecule `CCOC(=O)N1CCC(n2cnc(-c3ccc(F)cc3)c2-c2ccnc(N)n2)CC1` [SB-219952], the potency estimated from few doses is 0.901 µM with AURKA (compound concentrations: 100 nM and 1000 nM (sheet 'Samples'), CATDS: 9.8512895449749706E-3); 0.701 µM with CAMKK2 (compound concentrations: 100 nM and 1000 nM (sheet 'Samples'), CATDS: 1.08972773288713E-2); 1.39 µM in the assay on CHEK1 (compound concentrations: 100 nM and 1000 nM (sheet 'Samples'), CATDS: 8.4863258398705493E-3); 0.00915 µM with CSNK1D (compound concentrations: 100 nM and 1000 nM (sheet 'Samples'), CATDS: 0.19590664085395099); 0.493 µM with EPHA4 (compound concentrations: 100 nM and 1000 nM (sheet 'Samples'), CATDS: 1.2785015902171799E-2); 0.397 µM with EPHA5 (compound concentrations: 100 nM and 1000 nM (sheet 'Samples'), CATDS: 1.42398980321412E-2). In addition, the potency estimated from few doses is 0.329 µM with EPHB2 (compound concentrations: 100 nM and 1000 nM (sheet 'Samples'), CATDS: 1.57002336523176E-2); 0.344 µM with EPHB4 (compound concentrations: 100 nM and 1000 nM (sheet 'Samples'), CATDS: 1.53468623139909E-2); 0.069 µM in the assay with MAPK10; 0.107 µM in the assay on MAPK9; 1.3 µM in the assay on MARK3 (compound concentrations: 100 nM and 1000 nM (sheet 'Samples'), CATDS: 8.6555083221940901E-3); 1.69 µM with PRKACA (CATDS: 8.0141425433071494E-3). Moreover, the potency estimated from few doses is 1.73 µM with PRKACB (compound concentrations: 100 nM and 1000 nM (sheet 'Samples'), CATDS: 7.9637145567790901E-3); 0.905 µM in the assay on PRKAG2 (compound concentrations: 100 nM and 1000 nM (sheet 'Samples'), CATDS: 9.8371603155967009E-3); 0.472 µM with TNK1 (compound concentrations: 100 nM and 1000 nM (sheet 'Samples'), CATDS: 1.30567209660681E-2); 0.307 µM with TNK2 (compound concentrations: 100 nM and 1000 nM (sheet 'Samples'), CATDS: 1.6319458510121398E-2).
Turning to `O=C1N=C(NCCc2ccc(Cl)cc2)S/C1=C\c1ccc2ncccc2c1` [RO4498479-000], the potency estimated from few doses with AURKA (compound concentrations: 100 nM and 1000 nM (sheet 'Samples'), CATDS: 1.0602350822893101E-2) was 0.486 µM; in the assay on BCR (compound concentrations: 100 nM and 1000 nM (sheet 'Samples'), CATDS: 1.6408594866795901E-2), 0.215 µM; in the assay with CAMKK2 (compound concentrations: 100 nM and 1000 nM (sheet 'Samples'), CATDS: 9.9016852028132405E-3), 0.568 µM; with CHEK1 (compound concentrations: 100 nM and 1000 nM (sheet 'Samples'), CATDS: 7.8682297996918397E-3), 1.07 µM; with EPHA4 (compound concentrations: 100 nM and 1000 nM (sheet 'Samples'), CATDS: 1.4543255052935199E-2), 0.263 µM; in the assay on EPHA5 (compound concentrations: 100 nM and 1000 nM (sheet 'Samples'), CATDS: 2.0414571032165901E-2), 0.153 µM. For the same molecule, the potency estimated from few doses in the assay with EPHB2 (compound concentrations: 100 nM and 1000 nM (sheet 'Samples'), CATDS: 1.7636169639023699E-2) is 0.191 µM; with EPHB4 (compound concentrations: 100 nM and 1000 nM (sheet 'Samples'), CATDS: 2.15431657098582E-2), 0.141 µM; in the assay with MARK3 (compound concentrations: 100 nM and 1000 nM (sheet 'Samples'), CATDS: 8.4864305198955707E-3) it was 0.848 µM; in the assay with PRKACA (CATDS: 8.4640851007318392E-3), 0.854 µM; with PRKACB (compound concentrations: 100 nM and 1000 nM (sheet 'Samples'), CATDS: 9.3487346254019794E-3), 0.654 µM; in the assay on PRKAG2 (compound concentrations: 100 nM and 1000 nM (sheet 'Samples'), CATDS: 1.04447346657642E-2), 0.503 µM. Also, the potency estimated from few doses in the assay with TNK1 (compound concentrations: 100 nM and 1000 nM (sheet 'Samples'), CATDS: 1.8006750719606699E-2) is 0.185 µM; in the assay on TNK2 (compound concentrations: 100 nM and 1000 nM (sheet 'Samples'), CATDS: 1.88242032678454E-2) it was 0.173 µM.
